From PubChem BioAssay (NCI) come the findings set out here.

The panel holds about 79,000 compounds, 15% with a hit somewhere; the sample as a whole holds those more often. A number with no mark means an inactive call. Calls of active or inactive are those of the source. No stated cut-off is given here; in the data, active means growth inhibition above about 70%; inactive means the rest.

The nature of the assay: NCI Yeast Anticancer Drug Screen. Data for the rad50 strain (AID 155).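 Further: 0% = growth of vehicle-only cultures of the same strain.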 To be noted: S. cerevisiae rad50 strain growth inhibition; at 5.0 µM (retest, dose inferred, filed as 0.5); hits give high values. In short, it runs like this:
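Readout: growth inhibition relative to vehicle-treated cultures. Compound exposure was carried out in a genetically defined yeast strain deficient in DNA damage repair.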
On to `CCC(c1ccccc1)N1C(=O)c2ccccc2S1(=O)=O` (configuration not stated), for which the growth inhibition was -3%.

As for `Cc1ccc2cc3ccccc3c(-c3ccccc3)c2c1`, the growth inhibition was 5%. Regarding `CC(=O)Oc1ccc(C)cc1C(C)(C)C`, the growth inhibition was -1%. Regarding `CCCCCCCCCCC[N+](C)(C)CCCCCC[N+](C)(C)CCCCCCCCCCC`, the growth inhibition was 92% (active).

Take `CCN(CC)CCCNc1nc(NCCCN(CC)CC)c2nc(-c3ccccc3)c(-c3ccccc3)nc2n1`: the growth inhibition was -3%. Under `O=[N+]([O-])c1cnc(Sc2cncc[n+]2[O-])s1` stands 99% (active). As for `O=c1[nH]c(=O)c2cc([N+](=O)[O-])cc([N+](=O)[O-])c2[nH]1`, the growth inhibition is 9%.

As for `O=C(NC(=O)C(F)(F)F)Nc1ccc(Cl)cc1`, the growth inhibition is 1%.

Take `O=[N+]([O-])c1ccc(S)c(Cl)c1`: the growth inhibition was 16%.

Consider `CS(=O)(=O)n1c(C(O)c2ccccc2)nc2ccccc21` (configuration not stated), for which the growth inhibition is -4%. As for `O=C(NCc1ccccc1)C1C(=O)N(Cc2ccccc2)C(=O)/C1=N/O` (configuration not stated), the growth inhibition is -16%. On to `C[n+]1c(/C=C/c2ccccc2Cl)sc2ccccc21`, for which the growth inhibition is 83% (active). Turning to `CC(=O)c1ccc(Cl)c(N=Cc2cc(Br)ccc2O)c1`, the growth inhibition is 55%. Under `O=C(c1ccc(Cl)cc1)c1ccc([N+](=O)[O-])cc1` stands 13%; under `Nc1ccc2c(c1)[nH]c(=O)c1cc(Cl)c(Cl)cc12`, 87% (active).

On to `COc1ccc(C2CC(c3c(O)ccc4ccccc34)=NN2)cc1OC` (configuration not stated), for which the growth inhibition is -4%. The value for `CC[N+]1(C)CCC(O)(c2ccc(Cl)c(Cl)c2)C(C(=O)c2ccc(Cl)c(Cl)c2)C1` (configuration not stated) was 15%.
